Assay outcomes (PubChem BioAssay)
An excerpt weighted towards active compounds, which were near 1% of everything screened.
BLM helicase inh – Bloom syndrome helicase (human) inhibition; recombinant BLM DNA unwinding, fluorescence dequenching; actives 0.2% (n = 350,000); Potency, µM (series often up to 56.1 µM), for the others: top-dose activity change, negative = inhibition, usual class: inhibitors;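 note: plate controls were vehicle for no effect and no enzyme for full effect; nearly all actives have a fitted effect of over 35% in size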
APE1 inh – inhibitors of human APE1 endonuclease. actives 0.35% (n = 350,000). Potency, µM (highest dose often 65.8 µM), for inactives: at the top dose activity change, negative = inhibition, most hits filed as inhibitors. recombinant APE1, TAMRA/BHQ-2 abasic DNA cleavage fluorescence. P27695;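 note: plate controls were vehicle for no effect and reference inhibitor for full effect; nearly all actives have a fitted effect of over 55% in size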
Target sequence (P27695 whole entry, looked up): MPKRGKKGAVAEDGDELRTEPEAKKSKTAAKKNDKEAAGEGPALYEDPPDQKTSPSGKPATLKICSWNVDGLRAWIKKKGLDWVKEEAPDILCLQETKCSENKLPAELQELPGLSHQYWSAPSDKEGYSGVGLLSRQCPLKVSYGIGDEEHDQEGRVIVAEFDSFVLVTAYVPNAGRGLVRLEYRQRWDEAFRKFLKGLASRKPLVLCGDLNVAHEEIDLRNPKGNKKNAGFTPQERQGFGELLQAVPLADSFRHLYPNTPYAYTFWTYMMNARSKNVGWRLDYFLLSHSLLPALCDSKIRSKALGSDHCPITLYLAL
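Quantitative HTS: incision of a TAMRA/BHQ-2 double-stranded substrate bearing a tetrahydrofuran abasic site by 0.75 nM APE1 raises fluorescence. Substrate 50 nM final, added after 15 min compound preincubation at room temperature; progress as third-minus-first kinetic read difference.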
FEN1 inh – inhibitors of human flap endonuclease 1. P39748. Recombinant FEN1 flap cleavage, fluorescence, 15 min. Potency, µM (titrated, usually from 114 µM), for the others: at the highest dose activity change, negative = inhibition, actives largely listed as inhibitors. actives 0.35% (n = 390,000); note: nearly all actives have a fitted effect of over 65% in size
Target sequence (P39748 whole entry, looked up): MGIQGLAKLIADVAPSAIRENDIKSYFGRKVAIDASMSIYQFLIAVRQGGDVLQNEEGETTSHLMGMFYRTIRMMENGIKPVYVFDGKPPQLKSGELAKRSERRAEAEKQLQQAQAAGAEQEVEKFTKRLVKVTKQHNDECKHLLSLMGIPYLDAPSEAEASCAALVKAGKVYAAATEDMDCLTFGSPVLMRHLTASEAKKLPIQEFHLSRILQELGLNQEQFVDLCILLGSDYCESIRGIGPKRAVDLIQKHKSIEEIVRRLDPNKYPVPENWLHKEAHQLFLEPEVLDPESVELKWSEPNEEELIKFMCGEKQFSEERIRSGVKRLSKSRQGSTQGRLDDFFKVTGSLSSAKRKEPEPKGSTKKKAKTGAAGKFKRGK
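FEN1 at 10 nM, compound pretreatment for 15 min (room temperature), 50 nM final substrate to initiate; endpoint reads at 0 and 15 min; DMSO-only plates used as vehicle background.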
WRN helicase inh – WRN helicase (human) inhibition. WRN helicase unwinding, fluorescent forked duplex, kinetic. Potency, µM (top dose mostly 114 µM), inactives show top-dose activity change, negative = inhibition, usual class: inhibitors. actives 0.46% (n = 360,000); note: nearly all actives have a fitted effect of over 55% in size
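WRN at 20 nM final preincubated with compound 15 min at room temperature; reaction started with 100 nM fluorophore/quencher forked duplex oligonucleotide and 2 mM ATP final. Unwinding followed kinetically by red fluorescence (ex 525, em 598 nm).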
RECQ1 helicase – blocks DNA unwinding by human RECQ1; Potency, µM (highest dose often 57.3 µM), for the others: at the highest dose activity, negative = inhibition, usual class: inhibitors; RECQ1 DNA unwinding, red fluorescence kinetic read; P46063; actives 0.54% (n = 240,000);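 note: plate controls were vehicle for no effect and no enzyme for full effect; nearly all actives have a fitted effect of over 30% in size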
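50 nM RECQ1T1 preincubated 15 min with compound in Tris pH 8.0 buffer with MgCl2, DTT, Tween-20 and 2.5 ug/ml poly(dI-dC); started with 200 nM TAMRA/BHQ-2 forked duplex and 2 mM ATP. Unwinding read as fluorescence (525/598 nm), two reads 2 h apart.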
L3MBTL1 block – blocks human L3MBTL1; Q9Y468; AlphaScreen L3MBTL1–H3K9me1 peptide binding; Potency, µM (series often up to 57.1 µM), for inactives: top-dose activity, negative = inhibition, most hits filed as inhibitors; actives 0.66% (n = 230,000); AID 485360; note: nearly all actives have a fitted effect of over 60% in size
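Read-out is AlphaScreen signal from streptavidin donor and nickel chelate acceptor beads (10 ug/mL final each) bridging L3MBTL1 (50 nM) and biotinylated K9-monomethylated H3(1-15) peptide (75 nM), after 30 min compound exposure at room temperature.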
* = called active by the depositor; i = inactive; ? = inconclusive; / = not tested or not shown; ! = not confirmed by another sample; [ ] = another dose, or the depositor's remark. Calls come from the whole dose curve; as a rule, active = well fitted curve in the direction sought with a large enough effect; inconclusive = small, poorly fitted or top-dose-only effect, or another doubt; inactive = no such curve, though single readings can be large; an effect the other way counts as inactive or inconclusive. Unless noted, % is set by controls: 0 for no effect and ±100 for the full control effect; potency is the fitted concentration of half-maximal effect.

SMILES	BLM helicase inh	APE1 inh	FEN1 inh	WRN helicase inh	RECQ1 helicase	L3MBTL1 block
COc1cc2c(cc1OC)-c1c(OC)c(OC)c(OC)c3ccnc(c13)C2=O	0%	?	10µM*	-4%	-19%	-6%
O=[N+]([O-])c1cc(-c2ccc([As](=O)(O)O)cc2)ccc1[As](=O)(O)O	-4%	?	/	/	-4%	22µM*
O=C1NC(=S)NC(=O)C1=Cc1c(Cl)cccc1Cl	/	/	1%	56µM*	/	/
O=C1NC(=S)NC(=O)C1=Cc1ccc(Br)s1	-3%	-2%	?	?	/	-6%
CN(C)[C@@H]1C(=O)C(C(N)=O)=C(O)[C@@]2(O)C(=O)C3=C(O)c4c(O)cccc4[C@@](C)(O)C3[C@H](O)C12 (stereo not given in full)	/	-39%	16µM*!	40µM*!	/	3.2µM*
O=C1NC(=O)C(=Cc2cc3c(cc2[N+](=O)[O-])OCO3)C(=O)N1	-8%	?	15%	71µM*	3%	-5%
COC(=O)c1ccccc1N	/	0%	/	/	-17%	/
ClCc1ccccc1	/	3%	/	/	11%	/
Nc1c([N+](=O)[O-])ccc(Oc2ccccc2)c1Cl	-6%	-2%	/	/	-2%	/
O=C1NC(=O)N(c2ccccc2)C(=O)/C1=C\C=C\c1ccccc1	-11%	-2%	-1%	32µM*	-14%	?
CN(C)c1ccc(C=C2C(=O)NC(=O)NC2=O)cc1[N+](=O)[O-]	-2%	-4%	-11%	?	-1%	-10%
O=C(O)c1ccc2c(c1)C1C(Cl)C(Sc3ccccc3[N+](=O)[O-])CC1C(c1cccc([N+](=O)[O-])c1)N2 (stereo not given)	-19%	-10%	?	?	-19%	22µM*
NP(=O)(OCCCc1ccccc1)Oc1ccc(Cl)cc1 (stereo not given)	-3%	26%	8%	-1%	/	14µM*
Cc1ccc(N2C(=O)NC(=O)/C(=C/C=C/c3ccco3)C2=O)cc1	5%	?	?	45µM*	20µM*	?
Cc1cc(/C=C2/C(=O)NC(=O)N(C)C2=O)c(C)n1-c1ccccc1	-6%	-8%	-3%	1%[57.1 µM]	i	-1%
COc1ccc(-c2cc(=O)c3cc(OCC(=O)OC(C)C)ccc3o2)cc1	0%	/	24%	/	/	/
CC(C)c1ccc(N2C(=O)NC(=O)/C(=C/C=C/c3ccco3)C2=O)cc1	-21%	?	?	50µM*	?	?
Oc1c(Cl)cc(Cl)cc1Cl	/	-3%	/	/	?	/
O=C1OC(c2cc(I)c(O)c(I)c2)(c2cc(I)c(O)c(I)c2)c2ccccc21	?	/	/	/	8.9µM*	/
CCCCCCCC/C=C\CCCCCCCC(=O)OC[C@@H](COP(O)(O)=S)OC	?	?	/	/	25µM*	/
COc1cc(/C=C2\C(=O)NC(=O)N(c3ccccc3)C2=O)cc(OC)c1OC	-3%	-2%	0%	50µM*	-13%	/
O=C(Nc1cc[c]([Sb](=[O])([OH])[OH])cc1)c1ccccc1	/	/	40µM*	/	/	/
[O]=[Sb]([OH])([OH])[c]1ccccc1	/	/	50µM*	/	/	/
COC[C@H]1OC(=O)c2coc3c2[C@@]1(C)C1=C(C3=O)C2CCC(=O)[C@@]2(C)C[C@H]1OC(C)=O (stereo not given in full)	3%	?	13µM*!	/	35µM*	/
CCCCn1c(N)c(C(=O)NCCN2CCOCC2)c2nc3ccccc3nc21	0%	-9%	-10%	-33%	-21%	15%
SMILES	BLM helicase inh	APE1 inh	FEN1 inh	WRN helicase inh	RECQ1 helicase	L3MBTL1 block
c1ccc2cc3c(cc2c1)-c1cccc2cccc-3c12	/	-1%	/	/	-1%	/
O=c1c2ccccc2nc(/C=C/c2ccccc2)n1-c1ccc(O)cc1	-6%	-5%	-3%	-11%	/	/
CCc1ccc(/C=C(/C#N)C(N)=S)cc1	0%	-3%	1%	-9%	14%	-4%
O=S(=O)(Cl)c1ccccc1	/	2%	/	/	13%	/
COC[C@H]1OC(=O)c2coc3c2[C@@]1(C)C1=C(C3=O)[C@H]2CCC(=O)[C@@]2(C)C[C@H]1OC(C)=O	1%	-9%	/	/	13µM*	/
O=[N+]([O-])c1ccc(NCc2ccc(Cl)cc2)c2ccncc12	-14%	53%	13%	21%	/	/
COc1ccc(/C=C2/C(=O)NC(=O)N(c3ccc(C)c(C)c3)C2=O)cc1CN1C(=O)c2ccccc2C1=O	-4%	0%	-11%	40µM*	-6%	2%
COc1cccc(N2C(=O)NC(=O)/C(=C/c3ccc4c5c(cccc35)CC4)C2=O)c1	0%	1%	/	/	-9%	-12%
O=C1c2ccccc2-c2cc3ccccc3cc21	/	/	?	9%	/	/
CC(C)c1ccc(N2C(=O)CC(=O)NC2=O)cc1	-5%	8%	-4%	-7%	/	/
Cc1ccc(N=Nc2cc(C)ccc2N)cc1	-2%	11%	4%	0%	-8%	14µM*
COc1ccc(CN2C(=O)NC(=O)/C(=C/c3cc(OC)c(OC)c(OC)c3)C2=O)cc1	-2%	2%	-16%	45µM*	-6%	/
Cc1cc(C)cc(N2C(=O)NC(=O)/C(=C\C=C\c3ccco3)C2=O)c1	2%	12%	-13%	50µM*	14µM*	?
CC(C)Oc1ccc(C2C(C#N)=C(N)Oc3c2c(=O)oc2ccccc32)cc1 (stereo not given)	-6%	0%	-6%	2%	-13%	-6%
CN(C)C1C(=O)C(C(N)=O)=C(O)[C@@]2(O)C(=O)C3=C(O)c4c(O)cccc4[C@@](C)(O)C3[C@H](O)C12 (stereo not given in full)	-10%	12%	/	/	-3%	/
ClC1=C(Cl)C(Cl)(C2(Cl)C(Cl)=C(Cl)C(Cl)=C2Cl)C(Cl)=C1Cl	-8%	11µM*	/	/	?	/
O=C(O)CCn1cc(C=C2C(=O)NC(=S)NC2=O)c(-c2cccc(Cl)c2)n1	2%	1%	-5%	45µM*	-3%	-18%
CC1=NN(c2ccccc2)C(=O)C1/C=C1/C(=O)NC(=O)N(c2cccc(C)c2)C1=O (stereo not given)	-3%	9%	/	/	2%	-1%
